# Laboratory results published in PubChem BioAssay AID504834 (National Center for Advancing Translational Sciences (NCATS), 2011).
# The whole screen tested about 320,000 compounds, of which about 22,000 (6.9%) were called active. Roughly 27% stayed inconclusive and do not appear here. For the sample, actives were picked, then their nearest neighbours and some compounds at random. Values without a mark were called inactive. The call rests on the fitted dose curve; in most records, active means well fitted inhibition curve with a large enough effect; inconclusive means small, poorly fitted or top-dose-only effect, or another doubt; inactive means no such curve, though single readings can be large or run the other way.
# Assay: Primary qHTS for delayed death inhibitors of the malarial parasite plastid, 96 hour incubation
# Details: P. falciparum luciferase reporter growth; series mostly up to 28.7 µM; activity change, negative = inhibition: at the top concentration
# Description: The goal of this screen is to discover new antimalarial compounds that act by inhibiting the development of the apicoplast in the malarial parasite Plasmodium falciparum. The biochemical processes that make this organelle essential for erythrocytic stage parasites are not well understood. However, antibiotics such as azithromycin and tetracycline, which target the apicoplast translational machinery, have a potent antimalarial effect.
# We have developed a cell-based assay that measures parasite growth based on the expression of an integrated copy of a firefly luciferase reporter. To detect small molecules that cause this "delayed death" phenotype, erythrocytes infected with the luciferase-expressing parasites were incubated with compounds for either one or two generations, corresponding to 48 and 96 hours, respectively. Compounds that inhibit parasite growth in the second generation, but not the first, should be enriched in antimalarials that target the apicoplast. Growth inhibition is detected by a decrease in luciferase activity.
# Assay Provider: David Fidock and Eric Ekland, Columbia University
# Keywords: NIH Roadmap, MLPCN, MLI, MLSMR, qHTS, NCGC, qHTS, malaria, luciferase, viability
# Four microliters of infected erythrocytes (2% hematocrit, 0.05% parasitemia final concentration) in culture medium were dispensed and the plates incubated for 96 hours at 37 C in 5% CO2. Two microliters of luciferase detection reagent was added and luminescence was detected by a ViewLux (PerkinElmer) reader.
# On the % scale 0 is the no-effect control and ±100 the full control effect; potency means the concentration at half of the fitted maximal effect.
SMILES,"activity change, negative = inhibition [%]",Potency
CCCCc1cc(=O)oc2c(C)c(OCC(=O)N3CCC(C(N)=O)CC3)ccc12,19.5,
COCCn1c(SCC(=O)Nc2cc(OC)ccc2OC)nc2c(c1=O)SC(C)C2 (configuration not stated),-29.5,
Cc1ccc(S(=O)(=O)N(C)C)cc1NC(=O)C1Cc2ccccc2CN1C(=O)c1ccco1 (configuration not stated),-21.9,
CCCCSc1nc2c(c(=O)n1CC)SC(C)C2 (configuration not stated),-41.8,
COc1ccc2[nH]c(C(=O)N3CCN(C)CC3)c(C)c2c1,38.2,
COc1ccc([C@H]2CC(=O)C=C(/C=C/c3ccccc3)C2)cc1,39.1,
O=C(NCCNc1ccccc1[N+](=O)[O-])c1ccccc1F,45.3,
O=C(O)/C=C/c1ccc(OCCCF)cc1,18,
CC(CN1CCC(n2nccc2NC(=O)C2CCCC2)CC1)c1ccccc1 (configuration not stated),,9.28 µM (active)
O=C(NC1CCCC1)C(c1c(F)cccc1Cl)N(C(=O)c1csnn1)C1CC1 (configuration not stated),-4.38,
CN1CCN(c2ccccc2NC(=O)COc2ccc(C3CCCCC3)cc2)CC1,32.9,
COc1ccc(C(=O)NC2CC2)cc1OC1CCN(C/C=C/c2ccccc2)CC1,,11.7 µM (active)
Cn1c(CCc2ccccc2)nnc1SCC(N)=O,0.25,
O=[N+]([O-])c1ccc(N2CCSCC2)cc1O,23.3,
Cc1ccc(Nc2ncnc3c2cnn3C)c(C)c1,-14.4,
CCCn1nc(C(=O)Nc2ccc3nc(C)sc3c2)c2ccccc2c1=O,-16,
Cc1ccc(S(=O)(=O)N2CCC(C)CC2)cc1C(=O)NCc1ccccn1,6.35,
O=C(c1cc2ccccc2s1)N1CCN(c2ccccn2)CC1,-15.5,
CC(OC(=O)CNC(=O)c1ccco1)C(=O)Nc1ccc(Cl)cn1 (configuration not stated),19.5,
O=C(Nc1ccnn1C1CCN(C/C=C/c2ccc(F)cc2)CC1)C1CCCC1,34.7,
CCCCCCC(O)(CCN1CCCCC1)c1ccccc1 (configuration not stated),17.7,
CCCc1cc(=O)oc2c(C)c(O)c(CN3CCCCC3)cc12,,2.08 µM (active)
COc1cccc(NC(=O)CN(C)C(=O)CSCc2nc3scc(-c4cccs4)c3c(=O)[nH]2)c1,28.3,

SMILES,"activity change, negative = inhibition [%]",Potency
Cc1c(C(=O)OCC(=O)N2CCCC2=O)oc2ccccc12,20,
COCCn1c(SCC(=O)Nc2cc(Cl)ccc2OC)nc2c(c1=O)SC(C)C2 (configuration not stated),,3.7 µM (active)
CC(C(=O)c1ccc(-c2ccccc2)cc1)[n+]1cccc(Br)c1 (configuration not stated),,2.33 µM (active)
CCn1c(SCc2ccccc2)nc2cc(OC)c(OC)cc2c1=O,,2.94 µM (active)
COc1ccc(NC(=O)NNC(=O)COc2cc(C)c(Cl)c(C)c2)c(OC)c1,15.4,
COc1ccc(C2NC(=O)N(C)C(C)=C2[N+](=O)[O-])cc1 (configuration not stated),86.1,
Cc1cc(O)ccc1-c1cnc2ccccc2n1,,2.62 µM (active)
CCOc1ccc(CN(CCCl)CCCl)cc1C(=O)OC,64.7,
CN(C)NC(=O)c1csnc1-c1c(Cl)cccc1Cl,-3.91,
C[C@H](NC(=O)C1CC(=O)N(c2ccc3c(c2)OCCO3)C1)C(=O)N1CCC(C(=O)O)CC1 (some centres not stated),-9.53,
CCC(C)N1C(=O)S/C(=C/c2ccc(Sc3nc4ccccc4[nH]3)o2)C1=O (configuration not stated),,1.65 µM (active)
O=C(CSc1nc2ccccc2[nH]1)N/N=C/C=C\c1ccccc1[N+](=O)[O-],-5.62,
CCCCn1c(=S)[nH]c2cc(S(=O)(=O)N3CCCCC3)ccc21,,9.28 µM (active)
CCOC(=O)c1c(CN2CCOCC2)n(-c2ccccc2)c2ccc(O)cc12,0.0544,
COc1ccccc1CN1CCCC(N2CCN(c3ccc(F)cc3)CC2)C1 (configuration not stated),6.1,
Cc1ccc(-c2csc(NC(=O)c3cnccn3)n2)cc1C,-3.59,
O=[N+]([O-])c1cc([N+](=O)[O-])c2cccnc2c1O,-7.46,
CC(=O)c1ccc(N2Cc3ccccc3C2)cc1,15.6,
CC(=O)Nc1ccccc1OC(=O)N1CCOCC1,49.8,
COc1ccccc1NC(=O)C1=C(C)NC2=C(C(=O)CCC2)C1c1ccc(C)o1 (configuration not stated),17.3,
Cc1csc(NC(=O)C2=COCCO2)n1,121,
O=C(C1CC1)N1CCN=C1SCc1ccc(Cl)cc1,7.45,
COc1cccc(/C=C2\C=C(c3ccc(C)cc3)OC2=O)c1OC(C)=O,32.9,

SMILES,"activity change, negative = inhibition [%]",Potency
CC(=O)Nc1ccc(S(=O)(=O)NCC2CCC(C(=O)NCCc3ccccc3)CC2)cc1 (configuration not stated),17.5,
CCOC(=O)c1cc(Sc2ccccc2N)cc(C(=O)OCC)n1,-16.9,
Cc1ccc(-n2c(SCC(=O)N/N=C/C=C/c3ccccc3[N+](=O)[O-])nc3ccccc3c2=O)cc1,,10.4 µM (active)
CC1CCN(S(=O)(=O)c2ccc3c(ccn3CC(=O)O)c2)CC1,-20.2,
CCOC(=O)Nc1sc(C(=O)N(C)C)c(C)c1C(=O)OCC,207,
Cc1ccc2c(c1)C1CN(C)CCC1N2C(=S)Nc1ccc(Cl)cc1Cl (configuration not stated),-2.18,
O=C(Nc1nc(-c2ccc3c(c2)OCO3)cs1)c1ccncc1,,4.15 µM (active)
Cc1nn(-c2ccccc2)c(C)c1/C=N/NC(=O)CSc1nc2ccccc2c(=O)n1-c1ccccc1,-19.8,
CN(C(=O)CSc1nnc(C2CC2)n1C)C1CCCc2ccccc21 (configuration not stated),-43.7,
COc1ccc(C(C)(C)C)cc1NC(=O)CCN1C(=O)C2CCCCC2C1=O (configuration not stated),-28.3,
CS(=O)(=O)c1ccc(C(=O)OCC(=O)NNC(=O)COc2ccc(Cl)cc2)cc1,-3.01,
Cc1sc2c(c1C)c(=O)n(-c1ccccc1)c(=O)n2CC(=O)NCC1CCCO1 (configuration not stated),48.7,
O=C(NC1CCCC1)C(c1ccco1)N(C(=O)c1csnn1)c1ccccc1 (configuration not stated),-28.5,
CCOc1cc(C(=O)N2CCc3cc(OC)c(OC)cc3C2)ccc1OC(F)F,,5.86 µM (active)
CCOC(=O)c1sc(NC(=O)CCN2CCOCC2)c(C(=O)OCC)c1C,22.1,
CCc1ccc(OCC(O)CN2CCN(CCO)CC2)cc1 (configuration not stated),30.8,
O=C(OCc1ccccc1)c1ccc(O)cc1,17.2,
Cc1noc(C)c1COc1ccccc1C(=O)N(C)CC(=O)Nc1cccc(F)c1,16.9,
CCN(CC)c1ccc(NC(=O)c2ccc(=O)[nH]c2)cc1S(=O)(=O)Nc1ccc(OC)cc1,,9.28 µM (active)
Cc1c(Cc2ccccc2)c(=O)oc2cc(OCC(N)=O)ccc12,56.5,
O=S1(=O)N=C(N(CCO)/N=C/c2ccccc2F)c2ccccc21,-11.7,
